Measured values reported in PubChem BioAssay (EPA / NIEHS).
Records with an inconclusive call do not appear. The source made the active and inactive calls. How the source made its calls, unless noted: active means hit-call score of the fitted dose curve at least 0.9, where 1 is the maximum; inactive means score below 0.9.

Tests used:
[1] = biological target: human Phosphatase and Tensin Homolog (PTEN), PTEN (gene 5728) (UniProt P60484); test: NVS_ENZ_hPTEN: NovaScreen (NVS) Enzymatic Assay for human Phosphatase and Tensin Homolog (PTEN) (AID 2283203; active means hit-call score of the fitted dose curve at least 0.9, where 1 is the maximum)
Chain of human Phosphatase and Tensin Homolog (PTEN), PTEN (gene 5728) (P60484 whole entry, looked up): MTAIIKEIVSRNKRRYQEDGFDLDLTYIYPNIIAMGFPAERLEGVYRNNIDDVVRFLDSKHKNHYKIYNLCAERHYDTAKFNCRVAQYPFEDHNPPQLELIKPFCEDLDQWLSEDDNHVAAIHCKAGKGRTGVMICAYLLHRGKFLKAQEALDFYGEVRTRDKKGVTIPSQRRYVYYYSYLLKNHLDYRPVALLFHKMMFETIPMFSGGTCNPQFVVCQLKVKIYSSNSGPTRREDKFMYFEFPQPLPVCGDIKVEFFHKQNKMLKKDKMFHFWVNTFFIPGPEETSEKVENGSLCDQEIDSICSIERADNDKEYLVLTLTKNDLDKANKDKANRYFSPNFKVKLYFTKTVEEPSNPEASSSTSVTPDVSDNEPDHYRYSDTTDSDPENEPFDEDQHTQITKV
In short: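 Cell-free recombinant human PTEN with fluorescent substrate; product separated by electrophoretic mobility shift and read by fluorescence 1 h after dosing. Primary screen in duplicate at 25 uM, actives followed in concentration series versus DMSO.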

[2] = TOX21_PR_BLA_Followup_Agonist_viability: Viability Assessment in the Tox21 HEK293 Progesterone Receptor (PR) Agonism Beta-lactamase Follow-Up Assay (AID 2283935; active means hit-call score of the fitted dose curve at least 0.9, where 1 is the maximum;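 further: signal loss means lower viability so actives are cytotoxic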)
In short: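 PR-UAS-bla HEK293T cells in 2% charcoal-stripped FBS medium, plated 6 hr before compound addition, exposed 16 hr at 37C. Viability read by CellTiter-Glo ATP luminescence after 30 min at room temperature, in the same wells as the beta-lactamase readout.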

[3] = TOX21_PR_BLA_Followup_Antagonist_viability: Viability Assessment in the Tox21 HEK293 Progesterone Receptor (PR) Antagonism Beta-lactamase Follow-Up Assay (AID 2283936; active means hit-call score of the fitted dose curve at least 0.9, where 1 is the maximum;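 further: hits lower the luminescence signal meaning cytotoxicity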)
In short: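 PR-UAS-bla HEK293T cells (3,000/well, 2% charcoal-stripped FBS) given compound plus R5020 agonist, 16 h at 37C. CellTiter-Glo added after bla read, 30 min at room temperature; luminescence loss indicates cytotoxicity.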

[4] = TOX21_PR_LUC_Followup_Agonist_viability: Viability Assessment in the Tox21 HEK293 Progesterone Receptor (PR) Agonism Luciferase Follow-Up Assay (AID 2283941; active means hit-call score of the fitted dose curve at least 0.9, where 1 is the maximum;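 further: loss of signal means cytotoxicity so actives lower viability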)
In short: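 HEK293-PR-A-luc cells, kept in 10% charcoal-stripped FBS medium, were treated with compounds for 16 h at 37C. Viability read as cellular ATP by luciferase-coupled luminescence; loss of signal indicates cytotoxicity.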

[5] = biological target: Bile acid receptor (Homo sapiens) (UniProt Q96RI1); test: OT_FXR_FXRSRC1_1440: Odyssey Thera (OT) 24-hour HEK293T Protein-Complementation Assay for Farnesoid X receptor/SRC-1 Co-activator (AID 2283384; active means hit-call score of the fitted dose curve at least 0.9, where 1 is the maximum)
Chain of Bile acid receptor (Homo sapiens) (Q96RI1 whole entry, looked up, the tested form may be a part): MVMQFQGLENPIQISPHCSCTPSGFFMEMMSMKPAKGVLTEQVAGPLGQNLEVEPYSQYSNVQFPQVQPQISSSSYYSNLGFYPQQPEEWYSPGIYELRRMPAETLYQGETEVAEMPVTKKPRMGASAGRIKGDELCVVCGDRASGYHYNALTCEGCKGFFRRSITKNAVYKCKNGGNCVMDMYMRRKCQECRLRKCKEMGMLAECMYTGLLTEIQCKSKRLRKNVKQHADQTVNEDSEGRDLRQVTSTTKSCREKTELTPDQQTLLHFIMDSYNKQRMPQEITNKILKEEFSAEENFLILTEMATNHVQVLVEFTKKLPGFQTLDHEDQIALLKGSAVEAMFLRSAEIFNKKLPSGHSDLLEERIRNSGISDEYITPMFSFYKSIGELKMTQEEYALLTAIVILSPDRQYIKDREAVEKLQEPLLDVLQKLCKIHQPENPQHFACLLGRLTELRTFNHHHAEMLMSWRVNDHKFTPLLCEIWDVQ
In short: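 HEK293T cells, 24 h after chemical dosing. FXR–SRC-1 coactivator interaction read as fluorescence from protein-fragment complementation of a split reporter. Gain of signal fitted against DMSO baseline.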

TTR (gene 7276) = test: CCTE_GLTED_hTTR_0.125uM: CCTE's human Transthyretin (hTTR) Inhibition Assay, with 0.125uM TTR, Great Lakes Toxicology and Ecology Division (GLTED) Lab (AID 2284431);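 further: hits lower the fluorescence signal relative to DMSO baseline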
In short: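 Cell-free displacement of ANSA probe from 0.125uM TTR after 2 h incubation with chemical. Fluorescence read at 380 nm excitation/475 nm emission; loss of signal relative to DMSO indicates T4-site displacement.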

[6] = CCTE_Shafer_MEA_dev_firing_rate_mean: CCTE's Neural Network Formation Assay for Mean Firing Rate, Shafer Lab (AID 2284031);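 on AC50: curve fitted for loss of firing so AC50 reflects decreased mean firing rate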
In short: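 Primary rat cortical neurons on 48-well MEA plates, exposed from plating day 0 with dosing renewed on DIV 5 and 9. Mean well firing rate over active electrodes, recorded days 5, 7, 9, 12, summarised as trapezoidal AUC.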

[7] = CCTE_Shafer_MEA_dev_per_burst_spike_percent: CCTE's Neural Network Formation Assay for Percent of Spikes in a Burst, Shafer Lab (AID 2284032);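 on AC50: fitted as a decrease in burst spike percentage below DMSO baseline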
In short: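 Rat primary cortical neurons on 16-electrode MEA wells, dosed from plating day 0 for 12 days with renewal on DIV 5 and 9; spikes-in-bursts percentage averaged over bursting electrodes, collapsed as AUC across days 5, 7, 9, 12; loss direction versus DMSO.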

[8] = CCTE_Shafer_MEA_dev_active_electrodes_number: CCTE's Neural Network Formation Assay for Number of Active Electrodes, Shafer Lab (AID 2284040; active means hit-call score of the fitted dose curve at least 0.9, where 1 is the maximum;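 on AC50: potency for loss of active electrodes versus DMSO so lower counts are hits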)
In short: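 Primary rat cortical neurons on 16-electrode MEA wells, exposed from day 0 through day 12 with compound renewed at DIV 5 and 9 feeds. Active electrodes (mean firing ≥5 spikes/min) counted at DIV 5, 7, 9, 12; trapezoidal AUC across days, loss-of-signal versus DMSO.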

[9] = CCTE_Shafer_MEA_dev_burst_rate: CCTE's Neural Network Formation Assay for Burst Rate, Shafer Lab (AID 2284042);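 on AC50: potency for loss of burst rate below DMSO control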
In short: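 Developmental network assay measuring how 12-day exposure of rat cortical neuron cultures alters bursting on extracellular MEA recordings. Values are AUC of well-mean burst rate across four recording days, relative to DMSO vehicle.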

[10] = CCTE_Shafer_MEA_dev_per_burst_interspike_interval: CCTE's Neural Network Formation Assay for Burst Interspike Interval, Shafer Lab (AID 2284044);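 further: mean spike spacing inside bursts as AUC over recordings on days 5 7 9 12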;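 on AC50: potency for a decrease of within-burst interspike interval below DMSO level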
In short: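 Primary rat cortical neurons on 48-well MEA plates, exposed from day 0 through day 12, treatment renewed at DIV 5 and 9. Within-burst interspike interval recorded days 5, 7, 9, 12, well-averaged, summarised as AUC; negative fit versus DMSO.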

[11] = CCTE_Shafer_MEA_dev_burst_duration_mean: CCTE's Neural Network Formation Assay for Mean Burst Duration, Shafer Lab (AID 2284045);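 on AC50: curve fitted for loss meaning shorter burst duration than DMSO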
In short: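 Primary rat cortical neurons on 48-well 16-electrode MEA plates, exposed from day 0 with renewal at DIV 5 and 9; spontaneous activity recorded on days 5, 7, 9, 12. Well-mean burst duration across bursting electrodes, collapsed as trapezoidal AUC; DMSO baseline.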

[12] = CCTE_Shafer_MEA_dev_interburst_interval_mean: CCTE's Neural Network Formation Assay for Mean Interburst Interval, Shafer Lab (AID 2284046);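 further: well-mean interburst interval of bursting electrodes as AUC over four recording days; curve fitted for decrease in interburst interval relative to DMSO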
In short: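 Network formation assay in primary rat cortical cultures, exposed from DIV 0 to 12. Mean interburst interval per well, integrated as AUC over four recordings.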

[13] = CCTE_Shafer_MEA_dev_network_spike_number: CCTE's Neural Network Formation Assay for Number of Network Spikes, Shafer Lab (AID 2284048);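 further: synchronized bursts across electrodes counted on days 5 7 9 12 and integrated as AUC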;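 on AC50: fit as a loss of signal meaning fewer network spikes than DMSO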
In short: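 Primary rat cortical neurons on PEI/laminin 48-well MEA plates, dosed from plating day 0 for 12 days, renewed at DIV 5 and 9. Network spike counts recorded DIV 5, 7, 9, 12, collapsed as trapezoidal AUC; DMSO baseline.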

[14] = CCTE_Shafer_MEA_dev_network_spike_peak: CCTE's Neural Network Formation Assay for Mean Number of Electrodes in Network Spike, Shafer Lab (AID 2284049);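 on AC50: fitted for loss of signal meaning fewer electrodes in network spikes than DMSO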
In short: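 Network-spike peak electrode count from recordings on days 5, 7, 9 and 12 was combined as trapezoidal area under the curve. Rat cortical cultures were treated continuously from plating, with compound renewed at each feed (DIV 5, 9); fits versus DMSO.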

[15] = CCTE_Shafer_MEA_dev_spike_duration_mean: CCTE's Neural Network Formation Assay for Mean Spike Duration, Shafer Lab (AID 2284051);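 further: mean network spike duration pooled as area under curve over DIV 5 to 12 recordings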;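 on AC50: potency for a decrease in mean network spike duration versus DMSO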
In short: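 With DMSO as baseline, loss of mean network spike duration was scored from extracellular recordings of rat cortical neurons on MEA plates. Exposure spanned plating to DIV 12; the four recording days were collapsed into one AUC value.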

[16] = CCTE_Shafer_MEA_dev_network_spike_duration_std: CCTE's Neural Network Formation Assay for Standard Deviation of Network Spike Duration, Shafer Lab (AID 2284052);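 further: area under curve of spike duration SD across recording days 5 to 12; hits are decreases in network spike duration SD versus DMSO vehicle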
In short: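 Developing networks of rat cortical neurons were exposed over twelve days in vitro on 48-well MEA plates. Trapezoidal AUC of recordings (DIV 5–12) was analysed for signal loss relative to DMSO vehicle.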

[17] = CCTE_Shafer_MEA_dev_per_network_spike_spike_number_mean: CCTE's Neural Network Formation Assay for Mean Number of Spikes in a Network Spike, Shafer Lab (AID 2284053);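 on AC50: fitted as decrease in spikes per network spike relative to DMSO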
In short: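 First, rat cortical cells (1.5 x 10^5/well) were seeded onto MEA wells; second, dosing began at plating and was refreshed on DIV 5 and 9; finally, network-spike spike counts across DIV 5–12 were summarized as AUC.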

[18] = CCTE_Shafer_MEA_dev_per_network_spike_spike_percent: CCTE's Neural Network Formation Assay for Percent of Spikes in a Network Spike, Shafer Lab (AID 2284054)
In short: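 Rat primary cortical neurons were grown on 48-well MEA plates (16 electrodes/well), exposed from plating day 0 through day 12, with treatment renewed on DIV 5 and 9. Percent of spikes within 0.05 s network-spike peaks was measured, summarised as AUC across days 5, 7, 9, 12.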

[19] = CCTE_Shafer_MEA_dev_mutual_information_norm: CCTE's Neural Network Formation Assay for Mutual Information Normalization, Shafer Lab (AID 2284091);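 on AC50: mutual information between electrodes summarised as area under curve across four recording days; potency is for a decrease in mutual information relative to DMSO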
In short: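 Primary rat cortical neurons on PEI-coated 48-well MEA plates, 1.5 x 10^5 cells/well, exposed from day 0 through day 12 with re-dosing at DIV 5 and 9. Mutual information between electrodes recorded days 5, 7, 9, 12; trapezoidal AUC, loss-of-signal fit versus DMSO.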

Measured: AC50

Clc1ccc(-c2ccccc2)cc1
inactive: [1]

N#Cc1cc(I)c(O)c(I)c1
inactive: [2] | [3] | [4]

CCOP(=O)(OCC)Oc1ccc([N+](=O)[O-])cc1
inactive: [5]
active: TTR (gene 7276) 5.87 µM

CC1(C)[C@H](C(=O)O[C@H](C#N)c2cccc(Oc3ccccc3)c2)[C@@H]1C=C(Br)Br
active: [6] 3.1 µM | [7] 7.16 µM | [8] 8.89 µM | [9] 3.86 µM | [10] 15 µM | [11] 5.29 µM | [13] 853 nM | [14] 7.55 µM | [15] 6.4 µM | [16] 3.82 µM | [17] 3.96 µM | [18] 1.8 µM | [19] 641 nM
inactive: [12]

Oc1cc(Cl)ccc1Cl
active: TTR (gene 7276) 1.17 µM

CNC(=N[N+](=O)[O-])NCC1CCOC1 (stereo not given)
not listed: [1] | [2] | [3] | [4] | TTR (gene 7276)
inactive: all other assays above

CC(C)(c1cc(Cl)c(O)c(Cl)c1)c1cc(Cl)c(O)c(Cl)c1
active: TTR (gene 7276) 0.0355 µM
inactive: [2] | [3] | [4]

ClC1=C(Cl)[C@]2(Cl)[C@@H]3[C@@H](Cl)[C@H](Cl)C[C@@H]3[C@@]1(Cl)C2(Cl)Cl
inactive: [1]

CCOC(=O)COc1ccc(Cl)cc1Cl
active: TTR (gene 7276) 19.4 µM

CC(C)CCCCCCCOP(=O)(Oc1ccccc1)Oc1ccccc1
not listed: [1] | [2] | [3] | [4] | [5] | TTR (gene 7276)
inactive: all other assays above

Cc1ccc(OP(=O)(Oc2ccc(C)cc2)Oc2ccc(C)cc2)cc1 (tested in a mixture with another compound)
not listed: [1] | [2] | [3] | [4] | [5] | TTR (gene 7276)
inactive: all other assays above

COc1cc(OC)nc(Oc2cccc(Oc3nc(OC)cc(OC)n3)c2C(=O)O)n1
inactive: [5]

SCc1ccco1
active: [1] 25 µM

O=P(O)(Oc1ccccc1)Oc1ccccc1
inactive: [5]

Cc1cc(C)c(C2=C(OC(=O)CC(C)(C)C)C3(CCCC3)OC2=O)c(C)c1
inactive: [5]

Cl/C=C\CCl
inactive: [1]

C[C@]12CCC(=O)C(O)=C1CC[C@@H]1[C@@H]2CC[C@]2(C)C(=O)CC[C@@H]12
inactive: [2] | [3] | [4]

CC1CCCC1.[C-]#[O+].[C-]#[O+].[C-]#[O+].[Mn]
not listed: [1] | [2] | [3] | [4] | [5] | TTR (gene 7276)
inactive: all other assays above

CCCCCCCCCCCC#N
inactive: [1]

Nc1ccc(Cl)c(Cl)c1
active: TTR (gene 7276) 18.3 µM

CC(=O)c1cc2c(cc1C)C(C)(C)C(C)CC2(C)C (stereo not given)
inactive: [2] | [3] | [4]

C[C@]12CC[C@H]3[C@@H](CC[C@@]45O[C@@H]4C(O)=C(C#N)C[C@]35C)[C@@H]1CC[C@@H]2O
inactive: [2] | [3] | [4]
